Bioassay records from PubChem.
Hits are enriched below; roughly 18% of the tested compounds scored in any of these assays.
TDP1 cell noCPT – qHTS for Inhibitors of human tyrosyl-DNA phosphodiesterase 1 (TDP1): qHTS in cells in absence of CPT; DT40 Tdp1-/- hTDP1 cells, no CPT, ATP luminescence, 48 h; Potency, µM (titrated, usually from 46.2 µM), for the others: at the highest dose activity change, negative = growth inhibition, usual class: inhibitors; 15% of 420,000 active; note: potency is the fitted concentration of half-maximal effect; nearly all actives have a fitted effect of over 55% in size
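Growth kinetics read by CellTiter-Glo luminescence after ≥48 hr at 37 °C. Cells: DT40 Tdp1-/- stably carrying human TDP1, 400 per well, compound exposure in the absence of CPT (DMSO vehicle).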
IL1B secr inh – inflammasome signaling inhibition, IL-1 beta readout; 4.7% of 360,000 active; THP-1 LPS/ATP IL-1B secretion, AlphaLISA, 16 h; active compounds read low; activity change, % at 57.5 µM; in the data active = activity change below about -50%; inconclusive = mostly about -30% to -49%
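THP-1 cells pretreated 1 hr with compounds (up to 57.5 uM final), then stimulated with LPS (250 ng/mL final) plus ATP (1.25 mM final); secreted IL-1B measured by AlphaLISA after 16 hr, decreased signal indicating inhibition.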
LDHA inh – LDHA (human) enzyme inhibition. activity change, % (values are at about 110 or 230 µM). purified LDHA, NADH/diaphorase-resazurin fluorescence; active compounds read low. 0.15% of 480,000 active. P00338. AID 1347041; in the data active = activity change below about -30%; inconclusive = mostly about -25% to -30%;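 note: plate controls were DMSO wells for no effect and wells without enzyme for full effect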
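Enzyme activity of human lactate dehydrogenase 5 (2 nM; 0.06 mM NADH, 0.2 mM pyruvate, 5 min, RT) is measured via a resazurin/diaphorase fluorescence readout of residual NADH.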
DT40 TDP1 CPT – growth inhibition of DT40 Tdp1-/-;hTDP1 cells with camptothecin (screen for TDP1 inhibitors). chicken DT40 Tdp1-/-;hTDP1 cells + 20 nM CPT, ATP luminescence, 48 h. Potency, µM (top dose mostly 46.2 µM), for inactives: top-dose activity change, negative = growth inhibition, usual class: inhibitors. 12% of 420,000 active. AID 686979; note: potency is the fitted concentration of half-maximal effect; nearly all actives have a fitted effect of over 55% in size
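Cell growth measured by CellTiter-Glo luminescence after a minimum 48 h, 37 C compound exposure with 20 nM CPT in Tdp1-knockout DT40 cells stably expressing hTDP1, seeded 400/well; qHTS titration format.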
Gal4-VP16 FLuc – inhibits Gal4-VP16 luciferase reporter, ROR gamma counter-screen. Drosophila S2 Gal4-VP16 UAS-luciferase, luminescence, 20 h. 3.5% of 310,000 active. AID 2546. Potency, µM (doses to about 53.6 µM), inactives show top-dose activity, negative = inhibition, usual class: inhibitors;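 note: Gal4-VP16 expression switched on by copper sulfate through the metallothionein promoter; potency is the fitted concentration of half-maximal effect; nearly all actives have a fitted effect of over 50% in size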
RORgamma inh – ROR gamma (mouse) transcription inhibition. AID 2551. Potency, µM (series often up to 53.6 µM), inactives show at the highest dose activity change, negative = inhibition, hits mostly inhibitors. Drosophila S2 Gal4-RORgamma UAS-luciferase reporter, 20 h. 5.4% of 310,000 active; note: potency is the fitted concentration of half-maximal effect; nearly all actives have a fitted effect of over 60% in size
Target sequence (P51450 whole entry, looked up, the tested form may be a part): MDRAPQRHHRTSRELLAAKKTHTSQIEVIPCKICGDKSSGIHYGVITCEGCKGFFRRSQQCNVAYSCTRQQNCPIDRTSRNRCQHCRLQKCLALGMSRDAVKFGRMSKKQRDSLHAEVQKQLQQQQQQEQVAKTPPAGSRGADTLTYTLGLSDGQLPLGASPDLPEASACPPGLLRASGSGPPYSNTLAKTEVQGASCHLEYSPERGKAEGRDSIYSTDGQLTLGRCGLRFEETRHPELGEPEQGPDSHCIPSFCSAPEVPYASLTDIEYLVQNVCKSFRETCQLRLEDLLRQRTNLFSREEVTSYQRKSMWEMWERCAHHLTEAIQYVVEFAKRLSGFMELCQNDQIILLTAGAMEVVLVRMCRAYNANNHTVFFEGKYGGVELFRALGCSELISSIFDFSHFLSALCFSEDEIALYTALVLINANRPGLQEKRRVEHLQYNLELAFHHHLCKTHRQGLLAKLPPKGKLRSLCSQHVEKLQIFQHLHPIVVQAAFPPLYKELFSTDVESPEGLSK
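Stable Schneider cell line, Gal4 DNA-binding domain fused to ROR gamma, UAS-luciferase. Cmpd 1 hr RT → CuSO4 700 uM final → 20 hr RT → luciferase reagent 10 min → luminescence.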
The depositor's hits bear a star; ? = inconclusive; . = no result shown; [ ] = dose if it differs, or a comment. Unless noted, calls come from the whole dose curve; as a rule, active = well fitted curve in the direction sought with a large enough effect; inconclusive = small, poorly fitted or top-dose-only effect, or another doubt; inactive = no such curve, though single readings can be large; an effect the other way counts as inactive or inconclusive. Unless noted, % is set by controls: 0 for no effect and ±100 for the full control effect.

SMILES	TDP1 cell noCPT	IL1B secr inh	LDHA inh	DT40 TDP1 CPT	Gal4-VP16 FLuc	RORgamma inh
C/C(=N\NC(=O)c1nonc1N)c1cccs1	-15%	11	0	-18%	1%	0.32µM*
CCN1CCN(c2ccc(NC(=O)c3ccccc3OC)cc2Cl)CC1	.	.	-5	.	.	.
CCN1CCN(Cc2ccc(NC(=O)c3ccc(C)c(NC(=O)c4cccc5[nH]ccc45)c3)cc2C(F)(F)F)CC1	13µM*	-98*	-5	12µM*	-13%	6.3µM*
Cc1cccc(N(Cc2cc3ccccc3[nH]c2=O)C(=O)c2cccs2)c1	23µM*	?	-13	?	-24%	-10%
S=c1[nH]nc(COc2ccc3c(c2)OCO3)n1-c1ccccc1	-14%	18	-5	-4%	11µM*	3.5µM*
CS(=O)(=O)N1CCCCC1c1cc(C(=O)NCc2ccc(F)cc2)no1 (configuration not stated)	-26%	8	-5	-29%	.	.
COC(=O)c1sc2cccc(F)c2c1S(=O)(=O)N1CCN(c2cccc(OC)c2)CC1	?	.	-3	?	.	.
Cc1nc2ncnn2c(N2CCCC(C(=O)Nc3ccccc3Br)C2)c1C (configuration not stated)	15µM*	8	-7	?	-19%[10 µM]	0%
Cc1nn(C(C)C)c(C)c1NC(=O)c1cc2sccc2n1C	.	.	-1	.	.	.
O=C(O)c1ccc(-c2ccc(Cl)c(Cl)c2)cc1F	.	.	-1	.	.	.
Cc1nnsc1C(=O)NC(C)c1ccccc1 (configuration not stated)	-4%	-4	-3	?	-1%	2%
Cc1ccn2c(=O)c(C(=O)NCCc3ccccc3)c(O)nc2c1	23µM*	.	3	?	.	.
COc1ccc(C(=O)/C=C2\C(=O)Nc3ccc(Br)cc32)cc1	18µM*	-99*	-1	2.9µM*	.	.
CCCNC(=O)CN1CCN(c2cc3ccccc3c(Cl)n2)CC1	16µM*	-21	9	?	4%	-7%
O=C(NC1CCCC(C(F)(F)F)C1)c1cc2c(F)cccc2s1 (configuration not stated)	.	.	11	.	.	.
NS(=O)(=O)c1cccc(C(=O)O)c1	.	.	7	.	.	.
Cc1ccc(Cn2c(SCC(=O)N3CC(=O)Nc4ccccc43)nc3ccccc3c2=O)cc1	?	0	-4	?	?	1.6µM*
Cc1ccc(-c2nc(SCC(=O)NCC3CCCO3)c(-c3ccc(Cl)cc3)[nH]2)cc1 (configuration not stated)	21µM*	?	-2	?	-11%	?
COc1ccc(CCNC(=O)c2ccc(-c3cccc([N+](=O)[O-])c3)o2)cc1OC	21µM*	-29	1	?	-1%[10 µM]	32%
COc1ccc(Cn2cc(S(=O)(=O)c3ccc(C)cc3)c(=O)c3cc(F)ccc32)cc1	-13%	.	-8	-24%	.	.
Cn1cccc1Cc1nnc(SCC(=O)Nc2cccc(F)c2)n1CCc1ccccc1	?	-21	4	23µM*	-1%	27%
O=C(N/N=C/c1cc(Br)c(Br)o1)c1cc2ccccc2o1	?	?	-44*	?	6.3µM*	5µM*
O=C(C(=O)N1CCN(C(=O)c2cc3ccccc3[nH]2)CC1)N1CCCC1	.	.	1	.	.	.
CC(=O)c1c(C)[nH]c(C(=O)OCCCCN2C(=O)c3ccccc3C2=O)c1C	4.1µM*	17	-5	8.2µM*	8.9µM*	?
CCCCCCSC1=C(C#N)C(c2ccccc2C)CC(=O)N1 (configuration not stated)	.	.	19	.	.	.
SMILES	TDP1 cell noCPT	IL1B secr inh	LDHA inh	DT40 TDP1 CPT	Gal4-VP16 FLuc	RORgamma inh
COc1ccc(C(=O)N2CCC(C(=O)NC(C)c3cccc(Cl)c3)CC2)c2ccccc12 (configuration not stated)	.	.	10	.	.	.
O=C(/C=C/c1cccc(Cl)c1)c1ccc(OC(F)F)cc1OC(F)F	.	.	-1	.	.	.
CC(=O)c1ccc(O)c(C)c1	.	.	9	.	.	.
O=C(Nn1c(C2CCCCC2)nc2ccccc2c1=O)c1ccc(Cl)c([N+](=O)[O-])c1	?	-224*	-13	?	?	?
COc1ccc(-c2cc(C(=O)Oc3ccc(F)cc3)no2)cc1	.	.	-3	.	.	.
CC(C)c1ccc(CN2CCN(C(=O)c3cccc4ncccc34)CC2)cc1	.	.	12	.	.	.
COc1ccccc1N1CCN(Cc2cn[nH]c2-c2ccc(F)cc2)CC1	?	9	-8	-28%	3%	2%
CCN(CC)S(=O)(=O)c1cccc(-c2nn(-c3ccccc3)cc2/C=C(\C#N)C(=O)NCc2ccco2)c1	?	34	-4	?	2%	8%
Cc1ccc(C(=O)OCC(=O)N2CCC(c3ccccc3)=N2)cc1	?	-85*	-3	?	.	.
CCOC(=O)N1CCC(n2c(=S)[nH]c3cc(OCC)c(OCC)cc3c2=O)CC1	?	19	0	?	-8%	5%
CC(C)(C)OC(=O)NCCCCCNC(=O)c1nc[nH]c1C(=O)N1CCc2ccccc2C1	?	10	2	?	.	.
COc1ccc(NC(=O)c2c(Cl)n(C)c3ccccc23)cc1	8.2µM*	18	0	8.2µM*	3%	4%
O=C(Nc1ccc(N2CCN(C(=O)c3ccccc3F)CC2)cc1)c1cncc(Br)c1	18µM*	-58*	-3	?	-3%	43%
Cn1nnnc1SCC(=O)Nc1nc(-c2ccc(F)c(F)c2)cs1	?	0	-3	?	-1%	29%
CCOC(=O)c1nc(Nc2ccc(C(C)=O)cc2)c2ccccc2n1	15µM*	-11	-7	16µM*	-6%	10%
CCC(=O)N1CCCc2cc(S(=O)(=O)Nc3ccc(C)c(C)c3)ccc21	18µM*	.	-1	23µM*	.	.
COCCn1c(=O)c(-c2ccccc2)nc2cnc(N3CCNCC3)nc21	-28%	.	.	11%	-6%	-9%
Cc1ccc(-c2n[nH]c3c2C(c2cccs2)N(c2ccc(Cl)cc2)C3=O)cc1 (configuration not stated)	?	.	0	16µM*	.	.
CCC(C)[C@H]1CNC(=O)C(=O)N1CCc1cccc(F)c1 (some centres not stated)	-9%	10	3	-7%	.	.
COC(=O)C(C)N1C(=O)S/C(=C/c2ccc(OC)cc2)C1=O (configuration not stated)	.	.	3	.	.	.
